TGFb inhibitor = TGF-b pathway inhibition. HepG2 CAGA-GFP TGF-b/SMAD3 reporter, GFP fluorescence, 18 h; TGF-beta stimulated, 500 pg/mL final. Potency, µM (doses to about 46.1 µM), most hits filed as inhibitors. 410,000 compounds, 1.2% hits. AID 588855; also: nearly all actives have a fitted effect of over 65% in size
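GFP signal (ex488/em500-530) from TGF-beta-stimulated HEPG2 CAGA-GFP cells, 500 pg/mL final, 18 h at 37 degrees C in DMEM plus 1% FBS, normalized to unstimulated and DMSO-stimulated controls.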
RORgamma inh = blocks mouse ROR gamma transcriptional activity; Drosophila S2 Gal4-RORgamma UAS-luciferase reporter, 20 h; Potency, µM (top dose mostly 53.6 µM), usual class: inhibitors; 310,000 compounds, 5.4% hits; also: nearly all actives have a fitted effect of over 60% in size
Target sequence (P51450 whole entry, looked up, the tested form may be a part): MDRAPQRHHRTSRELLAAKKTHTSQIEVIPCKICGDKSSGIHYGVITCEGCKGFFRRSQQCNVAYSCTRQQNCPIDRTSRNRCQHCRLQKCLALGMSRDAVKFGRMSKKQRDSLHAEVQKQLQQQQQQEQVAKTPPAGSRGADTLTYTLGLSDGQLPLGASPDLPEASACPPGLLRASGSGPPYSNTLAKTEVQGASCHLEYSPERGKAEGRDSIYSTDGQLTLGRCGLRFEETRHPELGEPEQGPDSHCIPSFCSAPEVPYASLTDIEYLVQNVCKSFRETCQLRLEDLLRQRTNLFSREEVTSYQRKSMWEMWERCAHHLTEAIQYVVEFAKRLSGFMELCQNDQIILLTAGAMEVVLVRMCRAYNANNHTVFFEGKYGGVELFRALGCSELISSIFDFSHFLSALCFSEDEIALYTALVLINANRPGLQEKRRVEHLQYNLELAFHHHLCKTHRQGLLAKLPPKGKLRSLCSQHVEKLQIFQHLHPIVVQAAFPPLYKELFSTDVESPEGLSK
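Luminescence from a UAS-regulated Photinus luciferase reporter in stably transfected Drosophila Schneider cells is measured; decreased signal marks ROR gamma inhibition. Fusion expression is induced by 700 uM copper sulfate for 20 hr.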
S2 tox = cell viability loss in ATXN counter-screen; S2 cells (HEK-293 line with an ATXN2-luciferase reporter) viability, CellTiter-Fluor protease fluorescence, 24 h; Potency, µM (doses to about 56.7 µM), usual class: cytotoxic; AID 651635; 400,000 compounds, 0.49% hits; also: nearly all actives have a fitted effect of over 40% in size
ATXN2 expr inh = ATXN2 expression inhibition; Potency, µM (series often up to 57 µM), most hits filed as inhibitors; 360,000 compounds, 0.72% hits; HEK-293 ATXN2-luciferase reporter, luminescence, 24 h; also: nearly all actives have a fitted effect of over 55% in size
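ATXN2-luciferase reporter cells (luciferase flanked by upstream and downstream ATXN2 gene portions) were treated 24 h at 37 °C with compounds at up to 57 uM. SteadyGlo luminescence gave expression; GF-AFC fluorescence gave viability.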
HepG2 tox = kills HepG2 cells in TGF-b inhibitor counter-screen; HepG2 CAGA-GFP viability, ATP luminescence, 18 h; Potency, µM (titrated, usually from 46.1 µM), hits mostly cytotoxic; 410,000 compounds, 0.76% hits
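CellTiter-Glo luminescence gave cytotoxicity after 18 hours at 37 degrees C. The cells were HepG2 CAGA-GFP in 1% FBS DMEM, stimulated with 500 pg/mL TGF-beta after compound addition. %Activity was normalised to no-cell wells (complete cell-killing) and DMSO (no toxicity), and curves were fitted and classified.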
Gal4-VP16 FLuc = Gal4-VP16 reporter inhibition counter-screen. Drosophila S2 Gal4-VP16 UAS-luciferase, luminescence, 20 h. Potency, µM (titrated, usually from 53.6 µM), usual class: inhibitors. 310,000 compounds, 3.5% hits. AID 2546;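 also: Gal4-VP16 expression switched on by copper sulfate through the metallothionein promoter; nearly all actives have a fitted effect of over 50% in size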
Numbers stand for hits; 0 = inactive; ? = inconclusive; - = no result shown; [ ] = dose if it differs, or a comment. The list is not random: actives were taken first. Their share in the collection is about 6.1%. Calls follow the shape of the dose curve; as a rule, active = well fitted curve in the direction sought with a large enough effect; inconclusive = small, poorly fitted or top-dose-only effect, or another doubt; inactive = no such curve, though single readings can be large; an effect the other way counts as inactive or inconclusive.

SMILES	TGFb inhibitor	RORgamma inh	S2 tox	ATXN2 expr inh	HepG2 tox	Gal4-VP16 FLuc
Cc1ccc2nc(Cl)c3cc(C(=O)N(C)C4CCCCC4)sc3c2c1	0	-	-	-	0	-
Cc1cccc(C)c1NCc1n[nH]c(=S)n1-c1ccccc1	0	2µM	0	0	0	?
Cc1ccccc1-c1ccc2ncnc(N(C)Cc3ccco3)c2c1	-	0	-	-	-	0
CCOC(=O)C1(CC2CCCCO2)CCN(Cc2nccn2-c2cccc(C)c2)CC1 (centres undefined)	?	4.5µM	?	-	0	13µM
Brc1cccc(-c2nnc(SCc3nc4ccccc4[nH]3)o2)c1	?	11.2µM	0	0	0	0
CCOc1ccc2c(c1)c(=O)c(C(=O)c1ccc(C)cc1)cn2Cc1ccccc1OC	?	-	0	0	0	-
Cc1cccc(C(=O)Nc2ccccc2SCc2cc(=O)c3cccc(C)c3[nH]2)c1	0	-	?	0	0	-
Cc1ccc(C(C)(C)C)c(SCC(=O)Nc2nnc(C)s2)c1	0	7.1µM	0	0	0	0
Cn1c(O)c(N=NC(=S)Nc2ccccc2F)c2cc(S(=O)(=O)N3CCOCC3)ccc21	?	0.32µM	?	0[11.3 µM]	0	2µM
CCn1c(CNC(=O)Cc2ccc(OC)cc2)nnc1SCC(=O)c1ccc(Br)cc1	0	0	0	0	0	0
COc1cc2c(cc1OC)C(c1cc(-c3cc(Cl)ccc3Cl)oc1C)=NCC2	0	-	-	-	0	-
O=C1OC(Nc2cc(Br)cc3cccnc23)c2ccccc21 (centres undefined)	0	?	0	0	0	11.2µM
C=CS(=O)(=O)N(Cc1ccccc1)[C@H](CO)CC(C)C	0	-	?	0	0	-
COc1ccc(C(=O)Nc2nnc(SCC(=O)NC3CCCC3)s2)c(OC)c1	0	3.2µM	?	?	0	?
O=C(NNC(=O)c1ccccc1OCc1ccc(F)cc1)c1ccccc1O	?	4.5µM	?	16µM	0	10µM
CCN(CC)S(=O)(=O)c1ccc(NC(=S)NC(=O)CC(C)C)cc1	0	?	0	0	0	?
O=C(Cn1c(=O)c(C(F)(F)F)nc2ccccc21)Nc1ccc(Br)cc1F	0	-	0	0	0	-
CC(/C=N/Nc1nc2ccccc2[nH]1)=C\c1ccccc1	?	6.3µM	?	0	0	7.1µM
c1ccc2c(-n3ccnc3)nc(-c3ccoc3)nc2c1	-	0	-	-	-	0
O=C(Nc1ccc(Br)cc1F)c1ccc2c(c1)OCCO2	0	7.9µM	0	?	0	?
O=C(NC(=C(Cl)Cl)S(=O)(=O)c1ccc(Cl)cc1)c1ccccc1	?	?	?	?	0	?
COc1ccc(OC)c(C2=Nn3c(nnc3-c3cc(OC)ccc3OC)SC2)c1	-	0	-	-	-	0
Cc1ccc(OCCCOc2cccc3cccnc23)cc1C	?	14µM	0	0	0	?
CCN(CC)S(=O)(=O)c1nnc(NC(=O)c2ccc(Br)cc2)s1	?	-	-	-	0	-
CN1CC(=O)NC1=NC(=O)c1ccc(Cl)c(S(=O)(=O)N2CCCCCC2)c1	0	3.5µM	0	0	0	16µM
SMILES	TGFb inhibitor	RORgamma inh	S2 tox	ATXN2 expr inh	HepG2 tox	Gal4-VP16 FLuc
COc1ccc(C(=O)/C=C/c2ccc(O)cc2)c(O)c1CC=C(C)C	?	4µM	-	?	0	7.9µM
c1ccc(-c2ccccc2-c2nc(-c3ccncc3)no2)cc1	0	8.9µM	0	0	0	?
Cc1ccc(-c2nn(-c3cccc(F)c3)cc2CN2CCN(c3ccccn3)CC2)o1	?	0	0	-	0	0
CCOc1ccc(NC(=O)NN2C(C)CCCC2C)cc1 (centres undefined)	0	0	0	0	0	0
C=CCNc1nc(-c2ccc(OC)cc2OC)cs1	0	0	0	0	0	18µM
Cc1ccc(-c2nc(Nc3cccc(O)c3)c3ccccc3n2)cc1	?	0	0	0	0	0
CC(c1ccccc1)n1cnc2ccccc2c1=O (centres undefined)	0	-	0	0	0	-
COc1ccc(O[C@H]2C=C[C@@H](c3ccccc3)O[C@H]2CO/N=C\C[C@@H]2C=C[C@H](OC(C)=O)[C@H](COC(C)=O)O2)cc1	-	0[10 µM]	-	-	-	0[10 µM]
COC(=O)C(C)Sc1ccc2nnc(-c3ccc(F)cc3)n2n1 (centres undefined)	0	0	0	0	0	0
Cc1cccc(-c2nc3c4c(-c5ccccc5)c(-c5ccccc5)oc4ncn3n2)c1	0	-	0	0	0	-
COc1cc(=O)n2c(c1C(=O)NCc1ccco1)CCN(Cc1cccc(Cl)c1)CC2	-	-	0	-	-	-
CC1=C(C(=O)Nc2cccnc2)C(c2ccccc2)n2nc(SCc3ccccc3)nc2N1 (centres undefined)	0	-	0	0	0	-
Cc1cnc(C(=O)N(c2ccc(N3CCOCC3)cc2)C2C(=O)Nc3ccccc3N=C2c2ccc(F)cc2)cn1 (centres undefined)	0	-	0	0	0	-
Cc1cc(C)cc(NS(=O)(=O)c2ccc(-c3cc(C)no3)cc2)c1	13µM	-	-	-	0	-
O=C(Nc1ccon1)c1ccc(N2CCCCC2)c([N+](=O)[O-])c1	0	0	0	0	0	0
CCCCc1ccc(NC(=S)N2CCN(C(=O)OCC)CC2)cc1	0	1.3µM	0	0	0	?
COc1cccc(CNC(=O)CCn2nc(C)c3c(C)n(-c4ccccc4)nc3c2=O)c1	0	-	0	0	0	-
COc1cc(C(=O)/C=C/c2cccnc2)c([N+](=O)[O-])cc1OC	?	-	14µM	13µM	0	-
O=C1CCCc2c1nc(-c1ccc([N+](=O)[O-])cc1)n2O	0	0	0	0	0	0
S=c1[nH]nc(CSCCOc2ccccc2)o1	0	?	0	0	0	0
CCCCc1ccc(NC(=S)N2CCCC2)cc1	?	11µM	0	0	0	10µM
Cc1ccc2oc(-c3cc(NC(=O)c4ccc5c(c4)OCCO5)cc(C)c3O)nc2c1	0	-	0	0	0	-
Cc1noc(C)c1-c1ccc2ncnc(N(C)Cc3ccco3)c2c1	-	13µM	-	-	-	?
O=C(Nc1nccs1)C1CC2CCC1C2 (centres undefined)	0	7.9µM	0	0	0	0
COc1ccc(-n2c(=O)c3c4c(sc3n(Cc3ccc(C)cc3C)c2=O)CCC4)c(OC)c1	0	-	0	0	5.6µM	-
Cc1cc(C(=O)N/N=C/c2cccc(OC(=O)c3cccc(Br)c3)c2)n[nH]1	0	0	0	0	0	0
CC(C)NC(=S)N/N=C/C1=CCC2CC1C2(C)C (centres undefined)	?	0.794µM	0	0	0	1.78µM
COc1cc(Nc2nc3ccc(Cl)cc3nc2-n2nc(C)cc2C)cc(OC)c1	?	-	0	0	0	-

Compound activity as filed in PubChem.
